MPTP inh – mitochondrial permeability transition pore inhibitors, primary screen, biochemical, isolated mouse mitochondria, absorbance. Ca2+ swelling absorbance, 30 min. inhibition, % at 10 µM. 360,000 compounds, 1.4% hits;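 active = inhibition of 50% or more, scaled per plate between neutral and stimulator controls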;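 also: 0% = DMSO wells given calcium and 100% = 1 mM EGTA wells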
Calb FLC – C. albicans growth inhibition with fluconazole, primary screen, CaCi-2 strain, Alamar Blue fluorescence | C. albicans CaCi-2 (fluconazole-resistant clinical isolate) + fluconazole, 48 h | growth inhibition, % (no concentration beside the values) | 300,000 compounds, 0.57% hits | AID 1979, 2009;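 active = growth inhibition above about 58% in most replicates, limit read from the data, passing the limit was not always enough; inconclusive = exactly half the replicates above a set limit; inactive = most replicates below a set limit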;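 also: all wells also contain fluconazole at 8 µg/ml as a sub-toxic cotreatment; 0% = median of DMSO wells and 100% = median of geldanamycin control wells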
Mdm2 MdmX PPI – inhibitors of human Mdm2-MdmX association, primary screen, cell-based, luminescence, split luciferase, SaOS-2, uHTS; Protein Mdm4 (Homo sapiens) + E3 ubiquitin-protein ligase Mdm2 (Homo sapiens), …; SaOS-2 split-luciferase Mdm2/MdmX complementation; inhibition, % at 8 µM; 330,000 compounds, 3% hits; AID 485346, 2010;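 active = inhibition of at least 50% at 8 µM in the primary screen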
Beta apoptosis – inhibitors of cytokine-induced beta cell apoptosis, primary screen, luminescence; protection from apoptosis, % (no concentration beside the values); INS-1E cytokine-induced death, ATP luminescence, 48 h; percent of positive-control rescue, neutral wells zero; 300,000 compounds, 0.8% hits;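 active = Every replicate reaches about 75%, or at least half do and their mean reaches it too, limit read from the data; inconclusive = At least half of replicates reach the limit but their mean does not; inactive = Under half of replicates reach the limit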;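 also: 0% = cytokine-treated negative control wells and 100% = positive control rescue; higher means more ATP so stronger rescue from cytokine killing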
CSC inhib – cancer stem cell viability inhibitors, primary screen, luminescence; inhibition, % at 7.5 µM; 300,000 compounds, 1.1% hits; cancer stem cell-like cells viability; in the data active = inhibition above about 75%; inconclusive = no clear call, values can overlap the other calls; tested in HMLE shEcad cells
SKKanGAS inh – S. pyogenes SKKanGAS growth inhibitors in kanamycin, primary screen, streptokinase expression inhibitor project, SKKanGAS strain, BacTiter-Glo luminescence; 6 h; inhibition, % at 7.5 µM; 300,000 compounds, 1.3% hits;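 active = mean replicate score, as percent of positive control median, at least 50; inconclusive = mean below 50 but one replicate at or above 50; inactive = mean and every replicate below 50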;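 also: strain carries kanamycin resistance gene driven by streptokinase promoter and grows in 40 µg/ml kanamycin; loss of luminescence reflects streptokinase promoter inhibition or plain growth inhibition; 0% = median of DMSO wells and 100% = positive control at its reference dose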
Rh123 counter – fluorescence retest of MPTP screen hits in isolated mitochondria, single concentration | shares compounds with MPTP inh | membrane potential, Rhodamine 123 fluorescence | inhibition, % at 10 µM | 5,000 compounds, 78% hits; in the data active = inhibition above about 22%;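 also: 0% = DMSO vehicle and 100% = positive control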
MPTP swell DR – mitochondrial permeability transition pore inhibitors, dose response, biochemical, absorbance, uHTS hits; shares compounds with MPTP inh; isolated mitochondria swelling; IC50, µM; 780 compounds, 58% hits; AID 651561, 2012; in the data active = IC50 below about 20 µM
MPTP cs DR – fluorescent counter-screen in isolated mitochondria, dose response, counter-screen for MPTP inhibitor project, biochemical, fluorescence, uHTS hits; shares compounds with MPTP inh; isolated mitochondria counterscreen, fluorescence read-out; IC50, µM; 780 compounds, 49% hits; AID 651564, 2012; in the data active = IC50 below about 80 µM
Active calls of the source: *. Compounds with a hit are over-represented: about 5.4% of the library has one in this group of screens.

Screening CC(C)=N/N=c1\scc(C)n1Cc1ccco1 returned MPTP inh 0, Calb FLC -8, Mdm2 MdmX PPI 2, Beta apoptosis -3, CSC inhib 13 and SKKanGAS inh -7.
`CCCN(CCC)CCCNS(=O)(=O)c1ccc2c(c1)oc(=O)n2C` gave MPTP inh 1, Calb FLC 8, Mdm2 MdmX PPI -24, Beta apoptosis -2, CSC inhib -18 and SKKanGAS inh -13.
For COc1ccc(N2CC(NS(=O)(=O)c3cccs3)CC2=O)cc1 (configuration not stated) the results were MPTP inh -1, Calb FLC 4, Mdm2 MdmX PPI 22, Beta apoptosis -3, CSC inhib -9 and SKKanGAS inh 1.
O=C1c2ccccc2C(=O)N1c1ncc(Cc2ccc(Cl)cc2)s1 was read as MPTP inh 1, Beta apoptosis -6 and CSC inhib -1.
Screening OCCNCc1cc(Br)ccc1OCc1ccc(Cl)cc1Cl returned MPTP inh 82*, Calb FLC 4, SKKanGAS inh 2 and Rh123 counter 20*.
`CCc1nnc(NC(=O)c2cccc(S(=O)(=O)N3CCN(C)CC3)c2)s1` gave MPTP inh -1.
`Cc1cc(C)c(NC(=O)/C(C#N)=C/c2ccc(OCc3ccc(F)cc3)cc2)c(C)c1` gave MPTP inh 85*, Calb FLC -7, Mdm2 MdmX PPI -13, Beta apoptosis 14, CSC inhib -1, SKKanGAS inh 3 and Rh123 counter 22*.
Screening O=C(NC(NC(=S)Nc1cccc(C(=O)O)c1)C(Cl)(Cl)Cl)OCc1ccccc1 (configuration not stated) returned MPTP inh 0, Calb FLC 2, Mdm2 MdmX PPI 13, Beta apoptosis -8, CSC inhib -9 and SKKanGAS inh 7.
Screening S=C(NCc1ccco1)Nc1ccc(Cl)c(Cl)c1 returned MPTP inh 94*, Calb FLC -6, Mdm2 MdmX PPI 3, Beta apoptosis -6, CSC inhib 11, SKKanGAS inh 12 and Rh123 counter 90*.
CC(C)(C)c1ccccc1OCC(=O)Nc1ccccc1C(=O)NCc1cccnc1 was read as MPTP inh 0, Calb FLC 0, Mdm2 MdmX PPI 22, Beta apoptosis 3, CSC inhib 16 and SKKanGAS inh -24.
`Cc1cc(NC(=O)/C=C/c2ccc(Br)cc2)no1` gave MPTP inh 2, Calb FLC 7, Mdm2 MdmX PPI -7, Beta apoptosis 1, CSC inhib 40 and SKKanGAS inh 1.
`CN(/N=C/c1cc(Cl)cc(Cl)c1O)C(=S)NC(C)(C)C` gave MPTP inh 85*, Calb FLC -5, Mdm2 MdmX PPI 8, Beta apoptosis 15, CSC inhib 100*, SKKanGAS inh 28 and Rh123 counter 75*.
Cc1ccc(C(=O)NCCN2C3=NC[C@H](C(C)C)N3C[C@H]2Cc2ccc(O)cc2)cc1Br was read as MPTP inh 1, Calb FLC -25, Mdm2 MdmX PPI 41, Beta apoptosis 7, CSC inhib 14 and SKKanGAS inh -3.
CCOc1ccccc1NC(=O)c1ccc2ccccc2c1 was read as MPTP inh 0, Calb FLC 0, Mdm2 MdmX PPI 7, Beta apoptosis 0, CSC inhib -5 and SKKanGAS inh -11.
Nc1ccccc1-c1nc2ccccc2c(=O)o1 was read as MPTP inh 1, Calb FLC -5, Mdm2 MdmX PPI 8, Beta apoptosis -3, CSC inhib -10 and SKKanGAS inh -6.
Screening N=C1SCC(=O)N1c1ncc(Cc2ccccc2Cl)s1 returned MPTP inh 3, Calb FLC 48 and SKKanGAS inh -8.
For Cc1csc2ncnc(N3CCN(C(=S)Nc4ccc(C(F)(F)F)cc4)CC3)c12 the results were MPTP inh 91*, Calb FLC -7, Mdm2 MdmX PPI 25, Beta apoptosis 1, CSC inhib 22, SKKanGAS inh 15 and Rh123 counter 94*.
Screening CCN1/C(=C\c2ccc3cc(C)ccc3[n+]2CC)Sc2cc(C)c(C)cc21 returned MPTP inh 85*, Calb FLC 104*, SKKanGAS inh 71* and Rh123 counter 85*.
For Cc1ccccc1Nc1nc(N)nc(CSc2nc3ccccc3c(=O)n2C)n1 the results were MPTP inh 57*, Calb FLC 1, Mdm2 MdmX PPI 32, Beta apoptosis 22, CSC inhib 14, SKKanGAS inh -1 and Rh123 counter 22*.
CCCCCCCCCCCCCCCC(O)C(N)CO (configuration not stated) was read as MPTP inh 80*, Mdm2 MdmX PPI 39, CSC inhib 56, SKKanGAS inh 75* and Rh123 counter -7.
For COc1ccc(CNCC(O)COc2cccc3c2OC(C)(C)C3)cc1 (configuration not stated) the results were MPTP inh 75*, Calb FLC -29, Mdm2 MdmX PPI 32, Beta apoptosis 72, CSC inhib -8, SKKanGAS inh -10 and Rh123 counter 46*.
CCCCCc1c2c(cc(O)c1C(=O)O)OC(=O)c1c(cc(OC)cc1C(=O)CCCC)O2 was read as MPTP inh 90*, Calb FLC -4, Mdm2 MdmX PPI -7, Beta apoptosis -3, CSC inhib 0, SKKanGAS inh 42 and Rh123 counter 28*.
For CCOC(=O)C1CCN(c2cc3c(cc2NC(=O)c2ccccc2)n(C)c(=O)n3C)CC1 the results were MPTP inh 0, Calb FLC -6, Mdm2 MdmX PPI 24, Beta apoptosis 6, CSC inhib 9 and SKKanGAS inh -9.
